{"source": "PubChem BioAssay", "key": {"[1]": {"experiment": "HepG2 liver cancer cell viability effects, profiling panel, resazurin fluorescence, 24 h, PK04 Diversity Set (AID 1172)", "conditions": "higher = more signal"}, "[2]": {"experiment": "basal S. cerevisiae growth modulation, no modifier, primary screen, OD600, strain BY4716, 24 h, basal condition (AID 1173)", "conditions": "OD600, 24 h, higher = more signal, called active from +8 up or from −8 down"}, "[3]": {"experiment": "MM1S myeloma cell viability, profiling panel, resazurin fluorescence, basal, 24 h, PK04 Diversity Set (AID 1174);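 note: MM1S multiple myeloma cell line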", "conditions": "higher = more signal, called active from +8 up or from −8 down"}, "[4]": {"biological_target": "Dihydroorotate dehydrogenase (quinone), mitochondrial (Plasmodium falciparum (isolate 3D7)) (UniProt Q08210)", "sequence (Q08210 whole entry, looked up)": "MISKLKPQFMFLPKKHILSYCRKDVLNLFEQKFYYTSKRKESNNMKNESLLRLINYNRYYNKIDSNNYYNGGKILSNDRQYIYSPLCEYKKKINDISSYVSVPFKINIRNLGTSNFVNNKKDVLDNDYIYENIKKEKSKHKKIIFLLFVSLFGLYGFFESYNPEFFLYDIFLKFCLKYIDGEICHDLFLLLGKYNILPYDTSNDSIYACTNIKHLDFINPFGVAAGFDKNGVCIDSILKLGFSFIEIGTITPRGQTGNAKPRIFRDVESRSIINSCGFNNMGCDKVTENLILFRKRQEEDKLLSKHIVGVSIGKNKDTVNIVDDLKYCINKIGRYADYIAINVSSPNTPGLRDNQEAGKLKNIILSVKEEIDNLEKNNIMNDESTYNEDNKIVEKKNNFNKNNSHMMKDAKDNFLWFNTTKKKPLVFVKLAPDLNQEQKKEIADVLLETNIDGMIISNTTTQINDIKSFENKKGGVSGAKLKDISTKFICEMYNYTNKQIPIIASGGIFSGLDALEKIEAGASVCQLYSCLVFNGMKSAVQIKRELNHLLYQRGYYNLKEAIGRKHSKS", "experiment": "PfDHODH enzyme inhibitors, primary screen, biochemical, C-terminal His tag, absorbance 600 nm (AID 1175);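 note: recombinant parasite enzyme with a five histidine tag at its C terminus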", "conditions": "DCIP absorbance 600 nm, higher = more signal, called active from +8 up or from −8 down"}, "[5]": {"experiment": "P. aeruginosa biofilm formation inhibitors, primary screen, strain PAO1, LB-PBS medium, absorbance 600 nm (AID 1176)", "conditions": "P. aeruginosa PAO1 growth/biofilm, A600, 12 h; higher = more signal"}, "[6]": {"experiment": "S. cerevisiae RM11-1a growth modifiers, primary screen, strain RM11-1a, OD600, basal, 24 h (AID 1177);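 note: cultures grown under basal conditions with no added stressor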", "conditions": "OD600, 24 h, higher = more signal, called active from +8 up or from −8 down"}, "[7]": {"experiment": "E. coli acrAB mutant growth effects, primary screen, E. coli filamentation inducers, strain DRC39, OD650, 24 h (AID 1178);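 note: growth measured as culture turbidity by optical density at 650 nm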", "conditions": "higher = more signal, called active from +8 up or from −8 down"}, "[8]": {"experiment": "E. coli acrAB mutant growth effects, primary screen, E. coli filamentation inducers, strain DRC39, OD650, 48 h (AID 1179);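 note: screen aims at cell division blockers that make cells filament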", "conditions": "E. coli DRC39 delta-acrAB growth, higher = more signal, called active from +8 up or from −8 down"}, "[9]": {"experiment": "RPMI8226 myeloma cell viability, profiling panel, resazurin fluorescence, basal, 24 h, PK04 Diversity Set (AID 1180);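 note: RPMI8826 multiple myeloma cell line at 5000 cells per well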", "conditions": "higher = more signal"}, "[10]": {"biological_target": "E3 ubiquitin-protein ligase XIAP (Homo sapiens) (UniProt P98170)", "sequence (P98170 whole entry, looked up)": "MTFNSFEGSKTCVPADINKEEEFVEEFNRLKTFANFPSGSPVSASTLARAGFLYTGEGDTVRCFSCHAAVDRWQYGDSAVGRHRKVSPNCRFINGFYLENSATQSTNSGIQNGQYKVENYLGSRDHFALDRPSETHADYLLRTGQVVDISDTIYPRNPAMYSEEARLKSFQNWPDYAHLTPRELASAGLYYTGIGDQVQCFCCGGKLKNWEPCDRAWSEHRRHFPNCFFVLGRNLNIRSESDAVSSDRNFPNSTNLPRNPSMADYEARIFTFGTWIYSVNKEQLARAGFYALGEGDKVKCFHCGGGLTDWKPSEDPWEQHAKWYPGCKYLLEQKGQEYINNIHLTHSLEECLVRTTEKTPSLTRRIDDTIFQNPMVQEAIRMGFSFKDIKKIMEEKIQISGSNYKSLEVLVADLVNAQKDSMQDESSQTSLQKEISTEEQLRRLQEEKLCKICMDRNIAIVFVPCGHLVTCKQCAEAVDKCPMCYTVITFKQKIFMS", "experiment": "XIAP binders, primary screen, biophysical, small-molecule microarray, fluorescence 635 nm (AID 1181);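 note: score merges 667 nm emission and signal to noise over triplicate slides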", "conditions": "small-molecule microarray binding, higher = more signal"}, "[11]": {"tested_on": "XIP peptide (Xip251-270) binding", "experiment": "small-molecule binders of XIP peptide, primary screen, biochemical, small-molecule microarray, fluorescence 635/667 nm, 0.1 µg/mL protein (AID 1182)", "conditions": "fluorescent protein binding, 635 nm, higher = more signal, called active from +8 up or from −8 down"}, "XIP peptide (Xip251-270)": {"tested_on": "XIP peptide (Xip251-270)", "experiment": "small-molecule binders of XIP peptide, primary screen, biochemical, small-molecule microarray, fluorescence 635/667 nm, 0.5 µg/mL protein (AID 1183)", "conditions": "small-molecule microarray binding, fluorescence 635 nm; higher = more signal"}, "[12]": {"experiment": "Plasmodium falciparum growth inhibition, primary screen, strain 3D7, DAPI fluorescence, 100 nL (AID 1184);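 note: parasites grown inside human red blood cells in medium with human serum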", "conditions": "P. falciparum 3D7 growth, 3 d, higher = more signal"}, "[13]": {"biological_target": "Homeobox protein Hox-A13 (Mus musculus) (UniProt Q62424)", "sequence (Q62424 whole entry, looked up)": "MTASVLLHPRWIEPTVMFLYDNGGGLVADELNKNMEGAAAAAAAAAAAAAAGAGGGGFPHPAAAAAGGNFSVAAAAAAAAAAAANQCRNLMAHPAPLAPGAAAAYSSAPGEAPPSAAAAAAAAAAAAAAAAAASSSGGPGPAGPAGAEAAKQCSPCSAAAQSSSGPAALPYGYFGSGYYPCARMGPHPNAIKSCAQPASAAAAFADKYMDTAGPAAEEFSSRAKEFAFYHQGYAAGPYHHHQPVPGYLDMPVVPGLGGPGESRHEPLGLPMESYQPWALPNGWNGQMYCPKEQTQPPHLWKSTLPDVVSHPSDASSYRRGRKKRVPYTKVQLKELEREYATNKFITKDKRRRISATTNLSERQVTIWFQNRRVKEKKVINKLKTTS", "experiment": "inhibitors of HoxA13-DNA binding, primary screen, biochemical, fluorescence polarization, labeled oligonucleotide (AID 1185)", "conditions": "15 min, higher = more signal, called active from +8 up or from −8 down"}, "[14]": {"experiment": "inhibitors of hydroxyurea-induced Chk1 phosphorylation, primary screen, imaging, HeLa, phospho-Chk1 antibody, percent positive cells (AID 1186)", "conditions": "hydroxyurea-induced phospho-Chk1 immunofluorescence imaging, higher = more signal"}, "[15]": {"experiment": "inhibitors of hydroxyurea-induced Chk1 phosphorylation, primary screen, imaging, HeLa, phospho-Chk1 nuclear intensity (AID 1187)", "conditions": "hydroxyurea-induced phospho-Chk1 immunofluorescence imaging, higher = more signal"}}, "note": "Activity calls are given as the source filed them. Unless noted, the rule behind the calls is not given here."}
{"compound": "NCCCCCCNC(=O)[C@@H]1C[C@@H]2C(=O)N[C@@H](CCCCN)C(=O)N2[C@@H]1c1ccc(O)cc1", "values": [{"measurement": "z-score", "setting": "[1]", "result": 0.0187}, {"measurement": "z-score", "setting": "[2]", "result": "0.243 (inactive)"}, {"measurement": "z-score", "setting": "[3]", "result": "0.681 (inactive)"}, {"measurement": "composite z-score", "setting": "[4]", "result": "-29.1 (active)"}, {"measurement": "z-score", "setting": "[5]", "result": "2.5 (inactive)"}, {"measurement": "z-score", "setting": "[6]", "result": "-0.476 (inactive)"}, {"measurement": "z-score", "setting": "[7]", "result": "-0.273 (inactive)"}, {"measurement": "z-score", "setting": "[8]", "result": "-1.11 (inactive)"}, {"measurement": "z-score", "setting": "[9]", "result": -0.354}, {"measurement": "composite z-score", "setting": "[10]", "result": -0.28}, {"measurement": "composite z-score", "setting": "[11]", "result": "2.07 (inactive)"}, {"measurement": "composite z-score", "setting": "XIP peptide (Xip251-270)", "result": 0.739}, {"measurement": "z-score", "setting": "[12]", "result": -0.978}, {"measurement": "z-score", "setting": "[13]", "result": "-1.72 (inactive)"}, {"measurement": "z-score", "setting": "[14]", "result": "-0.546 (inactive)"}, {"measurement": "z-score", "setting": "[15]", "result": "-0.123 (inactive)"}]}
{"compound": "CCCCCCc1nc(Cc2cc(OC)c(OC)c(OC)c2)cc2c1[Si](C(C)C)(C(C)C)OC2", "values": [{"measurement": "z-score", "setting": "[1]", "result": 0.842}, {"measurement": "z-score", "setting": "[2]", "result": "0.273 (inactive)"}, {"measurement": "z-score", "setting": "[3]", "result": "0.0456 (inactive)"}, {"measurement": "composite z-score", "setting": "[4]", "result": "-2.69 (inactive)"}, {"measurement": "z-score", "setting": "[5]", "result": "-0.215 (inactive)"}, {"measurement": "z-score", "setting": "[6]", "result": "-0.0979 (inactive)"}, {"measurement": "z-score", "setting": "[7]", "result": "-0.284 (inactive)"}, {"measurement": "z-score", "setting": "[8]", "result": "-0.279 (inactive)"}, {"measurement": "z-score", "setting": "[9]", "result": -0.295}, {"measurement": "composite z-score", "setting": "[10]", "result": 0.0009}, {"measurement": "composite z-score", "setting": "[11]", "result": "0.181 (inactive)"}, {"measurement": "composite z-score", "setting": "XIP peptide (Xip251-270)", "result": 0.0776}, {"measurement": "z-score", "setting": "[12]", "result": -2.67}, {"measurement": "z-score", "setting": "[13]", "result": "-3.54 (inactive)"}, {"measurement": "z-score", "setting": "[14]", "result": "-1.16 (inactive)"}, {"measurement": "z-score", "setting": "[15]", "result": "-0.743 (inactive)"}]}
{"compound": "[N-]=[N+]=Nc1ccccc1C[C@]1(C(=O)O)COC(c2ccc(OCCCO)cc2)=N1", "values": [{"measurement": "z-score", "setting": "[1]", "result": -0.365}, {"measurement": "z-score", "setting": "[2]", "result": "-0.231 (inactive)"}, {"measurement": "z-score", "setting": "[3]", "result": "0.037 (inactive)"}, {"measurement": "composite z-score", "setting": "[4]", "result": "1.04 (inactive)"}, {"measurement": "z-score", "setting": "[5]", "result": "0.0254 (inactive)"}, {"measurement": "z-score", "setting": "[6]", "result": "0.212 (inactive)"}, {"measurement": "z-score", "setting": "[7]", "result": "0.438 (inactive)"}, {"measurement": "z-score", "setting": "[8]", "result": "-0.8 (inactive)"}, {"measurement": "z-score", "setting": "[9]", "result": 0.404}, {"measurement": "composite z-score", "setting": "[10]", "result": 0.245}, {"measurement": "composite z-score", "setting": "[11]", "result": "1.09 (inactive)"}, {"measurement": "composite z-score", "setting": "XIP peptide (Xip251-270)", "result": 0.907}, {"measurement": "z-score", "setting": "[12]", "result": -1.54}, {"measurement": "z-score", "setting": "[13]", "result": "-4.69 (inactive)"}, {"measurement": "z-score", "setting": "[14]", "result": "0.0118 (inactive)"}, {"measurement": "z-score", "setting": "[15]", "result": "0.0756 (inactive)"}]}
{"compound": "CC(C)c1ccc(NN2C(C(O)c3ccc(F)cc3)C=CC3C(=O)N(c4ccccc4)C(=O)C32)cc1", "note": "(stereo not given)", "values": [{"measurement": "z-score", "setting": "[1]", "result": -0.0361}, {"measurement": "z-score", "setting": "[2]", "result": "-2.21 (inactive)"}, {"measurement": "z-score", "setting": "[3]", "result": "-1.25 (inactive)"}, {"measurement": "composite z-score", "setting": "[4]", "result": "0.319 (inactive)"}, {"measurement": "z-score", "setting": "[5]", "result": "1.36 (inactive)"}, {"measurement": "z-score", "setting": "[6]", "result": "0.737 (inactive)"}, {"measurement": "z-score", "setting": "[7]", "result": "-0.159 (inactive)"}, {"measurement": "z-score", "setting": "[8]", "result": "0.127 (inactive)"}, {"measurement": "z-score", "setting": "[9]", "result": -0.895}, {"measurement": "composite z-score", "setting": "[10]", "result": -0.226}, {"measurement": "composite z-score", "setting": "[11]", "result": "0.344 (inactive)"}, {"measurement": "composite z-score", "setting": "XIP peptide (Xip251-270)", "result": 0.774}, {"measurement": "z-score", "setting": "[12]", "result": -0.344}, {"measurement": "z-score", "setting": "[13]", "result": "-1.93 (inactive)"}, {"measurement": "z-score", "setting": "[14]", "result": "0.51 (inactive)"}, {"measurement": "z-score", "setting": "[15]", "result": "0.374 (inactive)"}]}
{"compound": "C=CCOC(=O)[C@@H]1[C@H]2C(=O)O[C@H](c3ccccc3)[C@H](c3ccccc3)N2[C@H](c2ccc(OCCOC(=O)[C@@H]3C[C@@H]4C(=O)N[C@@H](CCCC[N+](C)(C)C)C(=O)N4[C@@H]3c3ccc(O)cc3)cc2)[C@@]12C(=O)Nc1ccc(I)cc12", "values": [{"measurement": "z-score", "setting": "[1]", "result": 0.945}, {"measurement": "z-score", "setting": "[2]", "result": "-0.398 (inactive)"}, {"measurement": "z-score", "setting": "[3]", "result": "-0.596 (inactive)"}, {"measurement": "composite z-score", "setting": "[4]", "result": "-2.02 (inactive)"}, {"measurement": "z-score", "setting": "[5]", "result": "0.379 (inactive)"}, {"measurement": "z-score", "setting": "[6]", "result": "1.39 (inactive)"}, {"measurement": "z-score", "setting": "[7]", "result": "-0.507 (inactive)"}, {"measurement": "z-score", "setting": "[8]", "result": "-0.809 (inactive)"}, {"measurement": "z-score", "setting": "[9]", "result": -0.0426}, {"measurement": "composite z-score", "setting": "[10]", "result": -0.124}, {"measurement": "composite z-score", "setting": "[11]", "result": "0.481 (inactive)"}, {"measurement": "composite z-score", "setting": "XIP peptide (Xip251-270)", "result": 0.808}, {"measurement": "z-score", "setting": "[12]", "result": -1.11}, {"measurement": "z-score", "setting": "[13]", "result": "6.56 (inactive)"}, {"measurement": "z-score", "setting": "[14]", "result": "0.355 (inactive)"}, {"measurement": "z-score", "setting": "[15]", "result": "0.521 (inactive)"}]}
